Results on 88 molecules are retold here after PubChem BioAssay AID435005 (Broad Institute, 2010).

Out of some 300,000 compounds screened, about 2,400 (0.8%) were called active.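 Rule for the calls: active = Every replicate reaches about 75%, or at least half do and their mean reaches it too (limit read from the data); inconclusive = At least half of replicates reach the limit but their mean does not; inactive = Under half of replicates reach the limit.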 The list comes from a sample in which actives are over-represented; it also holds similar structures and randomly drawn compounds.

The assay is described as follows: INS-1E beta cell survival under cytokines – luminescence, primary screen (AID 435005).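 Note: 0% = cytokine-treated negative control wells and 100% = positive control rescue; higher means more ATP so stronger rescue from cytokine killing.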 The note with it: INS-1E cytokine-induced death, ATP luminescence, 48 h; active compounds read high; percent of positive-control rescue, neutral wells zero; concentration not given here.
On to `Fc1ccc(/C=N/Nc2nc(-c3cccnc3)nc3ccccc23)cc1`, for which the protection from apoptosis is 12.4% (inactive).

`Cc1cc(C)n(-c2c(F)c(F)c(COC(=O)c3ccccc3)c(F)c2F)n1`: the protection from apoptosis was 3.67% (inactive).

`CCCOc1ccc(Cc2c(O)nc(SC)[nH]c2=O)cc1C`: the protection from apoptosis was -2.93% (inactive).

`c1ccc(CN2CCC(N=C3NN=C(c4ccc5c(c4)OCCO5)CS3)CC2)cc1`: the protection from apoptosis was -0.528% (inactive).

In the case of `CCOCCCNc1nc(-c2ccccc2)nc2ccccc12`, the protection from apoptosis is 4.15% (inactive).

As to `S=c1[nH]nc(NCCc2ccccc2)s1`, the protection from apoptosis is -4.61% (inactive).

For the molecule `CC(C(=O)N1CCc2ccccc21)N(C)CC(=O)Nc1ccc(F)cc1` (stereo not drawn), the protection from apoptosis is 6.77% (inactive).

Regarding `Cc1cc(N2CCCC2)ccc1NC(=O)COc1ccc(Cl)cc1`, the protection from apoptosis was -16.4% (inactive).

As to `Cc1cccc(-n2ncc3c(=O)[nH]c(SCC(=O)Nc4cc(C)on4)nc32)c1`, the protection from apoptosis was 1.12% (inactive).

For the molecule `CC(Sc1ccccc1F)C(=O)Nc1cccc(S(=O)(=O)N2CCOCC2)c1` (stereo not drawn), the protection from apoptosis was -3.25% (inactive).

Consider `COc1ccc(S(=O)(=O)N2CCCCC2)cc1NC(=O)COc1ccccc1`, for which the protection from apoptosis was 3.1% (inactive).

With `O=C(COc1ccc([N+](=O)[O-])cc1Cl)Nc1ccc2[nH]c(=O)[nH]c2c1`, the protection from apoptosis was -0.613% (inactive).

With `C/C(=N\NC(=O)c1ccccc1F)c1ccccn1`, the protection from apoptosis is 92% (active).

On to `O=C(N/N=C/c1ccccn1)c1cccnc1`, for which the protection from apoptosis is -0.0642% (inactive).

As to `Cc1occc1C(=O)Nc1cccc(S(=O)(=O)N2CCOCC2)c1`, the protection from apoptosis is -3.05% (inactive).

As to `CC(=O)c1ccc(NC(=O)CSc2nc3ccccc3c(=O)n2CCCN2CCOCC2)cc1`, the protection from apoptosis was -12.1% (inactive).

Take `O=S(=O)(NCC1CN(S(=O)(=O)c2ccc3c(c2)OCCO3)C1)c1c(F)cccc1F`: the protection from apoptosis is -0.452% (inactive).

Turning to `Cc1c(Cl)c([N+](=O)[O-])nn1CCCC(=O)Nc1cc(Cl)ccc1Cl`, the protection from apoptosis is 5.23% (inactive).

Turning to `COc1ccc(C(=O)NCC(=O)N/N=C/c2ccc([N+](=O)[O-])o2)cc1OC`, the protection from apoptosis was -11.1% (inactive).

On to `C#CCOCCOCCOCCNc1nc(N2CCN(C(=O)[C@H](CCCN=C(N)N)n3cc(C(N)[C@@H](C)CC)nn3)CC2)nc(N2CCN(C(=O)[C@H](CO)n3cc([C@@H](N)C(C)C)nn3)CC2)n1` (stereo partly drawn), for which the protection from apoptosis was -10.4% (inactive).

As for `CCOC(=O)c1cnc(-n2nc(C)cc2C)nc1Nc1cccc(C(C)=O)c1`, the protection from apoptosis is 8.92% (inactive).

Take `CCOC(=O)c1c(-c2ccc(C)cc2)csc1/N=C(\C)C1=C(O)c2ccccc2C1=O`: the protection from apoptosis was -5.12% (inactive).

Consider `O=C(Nc1cccc(S(=O)(=O)N2CCCCC2)c1)c1cncc(Br)c1`, for which the protection from apoptosis is -1.23% (inactive).

With `CCOC(=O)C1=C(CCc2ccccc2)NC(=O)NC1c1ccc2ccccc2c1` (stereo not drawn), the protection from apoptosis is 93.7% (active).

In the case of `CCCOc1ccc(Cc2c(Cl)nc(SC)nc2NC)cc1`, the protection from apoptosis is 82.7% (active).

With `C#CCOCCOCCOCCNc1nc(N2CCN(C(=O)C([C@@H](C)O)n3cc([C@@H](N)CCCCN)nn3)CC2)nc(N2CCN(C(=O)[C@H](CCCCN)n3cc(CN)nn3)CC2)n1` (stereo partly drawn), the protection from apoptosis was 0.272% (inactive).

In the case of `Nc1nc2n(n1)C(c1ccco1)CC(c1ccc(Cl)c(Cl)c1)N2` (stereo not drawn), the protection from apoptosis was 0.887% (inactive).

For the molecule `Cc1occc(=O)c1OCc1ccc(F)cc1`, the protection from apoptosis is -6.87% (inactive).

Take `O=C(N/N=C/c1ccccc1O)/C(=C/c1ccccc1)CCO`: the protection from apoptosis was 85.8% (active).

In the case of `O=C(CC(O)(C(F)(F)F)C(F)(F)F)Nc1ccc(Cl)c(Cl)c1`, the protection from apoptosis is 105% (active).

Turning to `C=CCC1(CC=C)CCCN1C(=O)c1cc(COc2ccc(-n3cncn3)cc2)on1`, the protection from apoptosis was 104% (active).

In the case of `Cc1nc2ccccc2cc1OCc1ccc(F)cc1`, the protection from apoptosis is 95.4% (active).

For the molecule `CCOc1ccccc1Nc1nnc(SCC(=O)NCC2CCCO2)s1` (stereo not drawn), the protection from apoptosis is -3.28% (inactive).

For the molecule `O=C(Nc1cccc(S(=O)(=O)N2CCCC2)c1)c1cncc(Br)c1`, the protection from apoptosis was -6.13% (inactive).

On to `CN(CCc1ccccn1)C(=O)c1ccc(OC2CCN(Cc3ccccn3)CC2)cc1`, for which the protection from apoptosis was 0.235% (inactive).

For `NNC(=O)c1nnn(-c2nonc2N)c1CN1CCCC1`, the protection from apoptosis was 0.21% (inactive).

With `Cc1ccccc1NCC(=O)N/N=C\c1ccc([N+](=O)[O-])s1`, the protection from apoptosis was 3.12% (inactive).

Take `COc1ccc(CCNC(=O)CSc2nnc(CNC(=O)c3cccs3)o2)cc1OC`: the protection from apoptosis is -5.35% (inactive).

Consider `Cc1ccc(C2CC(c3cccc(C)c3)n3nc(N)nc3N2)cc1` (stereo not drawn), for which the protection from apoptosis is 101% (active).

For `O=C1/C(=C\c2cccnc2)CN(Cc2ccccc2)C/C1=C\c1cccnc1`, the protection from apoptosis was 83.8% (active).

With `Cn1cncc1C#Cc1c(-c2ccsc2)sc2ccccc12`, the protection from apoptosis was -6.24% (inactive).

In the case of `Cc1cc(CN(C)C(=O)c2cc(COc3ccc(C)c(C)c3)on2)n[nH]1`, the protection from apoptosis was -0.122% (inactive).

Take `CCOC(=O)c1cnc(-n2nc(C)cc2C)nc1NNc1cc(C)nc(-c2ccccc2)n1`: the protection from apoptosis is 84.8% (active).

`O=C(COC(=O)COc1ccccc1F)Nc1cccc(S(=O)(=O)N2CCCCC2)c1`: the protection from apoptosis is -4.07% (inactive).

As for `Fc1cc(F)c2nc(Nc3nc4c(F)cccc4s3)sc2c1`, the protection from apoptosis is 103% (active).

As to `O=C(NCCOc1cccnc1)c1ccc(OC2CCN(Cc3ccccn3)CC2)cc1`, the protection from apoptosis is 120% (active).

In the case of `COc1ccc(Nc2ccc([N+](=O)[O-])cn2)cn1`, the protection from apoptosis was -4.41% (inactive).

As to `Cc1ccc2nc(-c3ccc(NC(=O)c4cccnc4)cc3)oc2c1`, the protection from apoptosis is 106% (active).

`CN(C)c1nc(Nc2ccc(Cl)c(Cl)c2)nc(N(C)C)n1`: the protection from apoptosis is 2.44% (inactive).

As for `COC(=O)C1=C(C)N(Cc2ccccc2)C(=NCCCOC(C)C)N[C@H]1c1ccccc1`, the protection from apoptosis was 11.4% (inactive).

In the case of `Cc1ccc(C)c(S(=O)(=O)N2CCN(c3ncnc4sccc34)CC2)c1`, the protection from apoptosis is 112% (active).

Regarding `CCOc1ccc(NS(=O)(=O)c2ccc(Cl)c(C(=O)N(C)Cc3cccnc3)c2)cc1`, the protection from apoptosis was 5.11% (inactive).

Take `Cc1noc(C)c1C(=O)N1CCOCC1`: the protection from apoptosis was -4.19% (inactive).

Turning to `COc1ccc(C2CC(c3ccc(C)cc3)Nc3nc(N)nn32)cc1` (stereo not drawn), the protection from apoptosis was -2.94% (inactive).

On to `COc1ccc(C(=O)NCC(=O)N/N=C/c2ccc([N+](=O)[O-])s2)cc1OC`, for which the protection from apoptosis was 91.3% (active).

As for `Nn1c(SCC(=O)NC2CCCc3ccccc32)nnc1C1CC1` (stereo not drawn), the protection from apoptosis was -5.42% (inactive).

`CCCN(CC(=O)Nc1ccccc1C)C(=O)c1ccc2[nH]c3c(c2c1)CC(C)CC3` (stereo not drawn): the protection from apoptosis is 8.11% (inactive).

With `Cc1ccc(CNC(=O)COc2ccc(S(=O)(=O)NC(C)C)cc2)cc1`, the protection from apoptosis was -8.98% (inactive).

With `CN1CCN(c2nc3c(c(=O)[nH]c(=O)n3C)n2Cc2cccc3ccccc23)CC1`, the protection from apoptosis was 2.14% (inactive).

As to `Cc1cccc(NC(=S)Nc2ccc(Cl)c(Cl)c2)c1`, the protection from apoptosis is 2.17% (inactive).

Regarding `CCOc1cc2ccccc2cc1C(=O)Nc1ccccn1`, the protection from apoptosis was -5.78% (inactive).

In the case of `Clc1cccc(N=C2NN=C(c3ccc4c(c3)OCCO4)CS2)c1`, the protection from apoptosis is 83.6% (active).

Consider `COC(=O)c1ccc(/C=C/c2c(-c3ccc(OC)cc3)sc3ccccc23)cc1`, for which the protection from apoptosis is 5.7% (inactive).

In the case of `COc1cc(OC)c(N2CC(C(=O)Nc3cc(Cl)ccc3N3CCOCC3)CC2=O)cc1Cl` (stereo not drawn), the protection from apoptosis is 26.3% (inactive).

As for `CN(C)CCCN(C(=O)c1ccc(S(=O)(=O)N2CCCc3ccccc32)cc1)c1nc2ccc(F)cc2s1`, the protection from apoptosis was -11.6% (inactive).

For `Cn1c(=O)[nH]c(=O)c2c1nc(N1CCN(CCO)CC1)n2CCSc1nc2ccccc2s1`, the protection from apoptosis is 2.68% (inactive).

With `O=C(CN1C(=O)NC2(CCCCCC2)C1=O)NCc1ccc(F)cc1`, the protection from apoptosis is -3.82% (inactive).

Regarding `Nc1ccc(Nc2ccccc2)cc1`, the protection from apoptosis was 78% (active).

Regarding `Clc1cccc(CN2COc3c(cc(Cl)c4cccnc34)C2)c1`, the protection from apoptosis was 85.5% (active).

Consider `Cc1ccc(N2C(=O)N3[C@@H]4c5ccccc5OC[C@@H]4[C@@H](c4ccccc4)[C@@]3(C)C2=O)cc1`, for which the protection from apoptosis is -1.96% (inactive).

With `CCCN(CC(=O)NC(=O)NC1CCCCC1)CC(=O)Nc1cc(Cl)ccc1Cl`, the protection from apoptosis was -6.07% (inactive).

Consider `C=CC[C@H](CC(=O)OC(C)(C)C)C(=O)OC[C@H]1CCCN1C(=O)[C@H](CC=C)CC(=O)N(CCO)Cc1ccccc1`, for which the protection from apoptosis is 5.16% (inactive).

On to `CC(=O)Nc1ccc(S(=O)(=O)NCCC(=O)N2CCN(c3ccccc3Cl)CC2)cc1`, for which the protection from apoptosis was 4.22% (inactive).

With `COc1ccc(C)cc1S(=O)(=O)N1CCN(S(=O)(=O)c2cc(C(=O)O)ccc2C)CC1`, the protection from apoptosis is -3.1% (inactive).

Consider `Cc1cccc(C(=O)NNC(=O)c2cccc([N+](=O)[O-])c2)c1`, for which the protection from apoptosis is -5.35% (inactive).

Consider `CCOc1ccc2nc(NC(=O)c3cc([N+](=O)[O-])ccc3N3CCOCC3)sc2c1`, for which the protection from apoptosis was 32.1% (inactive).

Consider `Cc1ccc(S(=O)(=O)N2CCN(C(=O)Cn3c(=O)cnc4ccccc43)CC2)c(C)c1`, for which the protection from apoptosis was 3.1% (inactive).

As for `Cc1cc(NC(=O)COC(=O)/C=C/c2ccc(C)o2)no1`, the protection from apoptosis is -0.145% (inactive).

On to `Clc1ccc(N/N=C/c2cccs2)nn1`, for which the protection from apoptosis is -1.26% (inactive).

In the case of `O=Cc1cn(Cc2ccccc2)nc1-c1cccnc1`, the protection from apoptosis was 0.63% (inactive).

Take `Cc1ccc(S(=O)(=O)Nc2nc(C)cc(N/N=C/c3ccc(O)cc3)n2)cc1`: the protection from apoptosis is -0.0503% (inactive).

Turning to `CC(=O)Nc1ccc(S(=O)(=O)Nc2ccc(N3CCOCC3)c(F)c2)cc1`, the protection from apoptosis was 2.71% (inactive).

With `COc1ccccc1CNC(=O)COC(=O)c1cccs1`, the protection from apoptosis is -8.13% (inactive).

As for `Cc1cc(NS(=O)(=O)c2ccc(NC(=O)c3cccnc3)cc2)nc(C)n1`, the protection from apoptosis was -3.28% (inactive).

As for `Cc1cccc(-c2nc(Nc3ccc(O)cc3)c3ccccc3n2)c1`, the protection from apoptosis was -3.47% (inactive).

On to `CN(C)C(=O)COC(=O)c1cccc(S(=O)(=O)N2CC3(C)CC2CC(C)(C)C3)c1` (stereo not drawn), for which the protection from apoptosis is -3.78% (inactive).

As for `Cc1noc(C)c1S(=O)(=O)N(C)C[C@H]1Oc2ccc(NC(=O)C3CC3)cc2C(=O)N([C@H](C)CO)C[C@@H]1C`, the protection from apoptosis was 4.52% (inactive).

Regarding `COc1ccc(C(=O)Nc2cc(S(=O)(=O)N3CCCC3)ccc2Cl)cc1`, the protection from apoptosis is -1.79% (inactive).
